Unmarked numbers belong to inactive results. Calls come from the whole dose curve; as a rule, active = well fitted activation curve with a large enough effect in the repeat runs; inconclusive = weak or mixed curves; inactive = flat fitted curve, though single readings scatter.
% is set by controls: 0 for no effect and ±100 for the full control effect.

A short description of this assay: Caspase-3/7 induction in CHO-K1 cells by small molecules, qHTS assay (AID 1346980). Note: nearly all actives have a fitted effect of over 15% in size. The conditions noted are these: CHO-K1 caspase-3/7 induction, Caspase-Glo luminescence, 17 h; series mostly up to 92.4 µM; caspase-3/7 activation: at the top concentration. From the text: National Center for Advancing Translational Sciences [NCATS]
NIH Chemical Genomics Center [NCGC]
U.S. Environmental Protection Agency [EPA]
National Institutes of Environmental Health Sciences [NIEHS]
National Toxicology Program [NTP]
Apoptosis is a process of programmed cell death and plays a central role in the development of multicellular organisms. It is a highly regulated process and induces cell death by activating caspases, which are the members of cysteine aspartic acid-specific protease (caspase) family. Caspases involved in apoptosis are classified by their mechanism of action as initiator caspases (caspase-2, -8, -9 and -10) and executioner caspases (caspase-3, -6, and -7). Inhibition of apoptosis results in number of cancers, autoimmune diseases, inflammatory diseases and viral infection. To identify small molecule compounds that induce apoptosis, a homogeneous, luminescent Caspase-Glo 3/7 assay was used. Wild type CHO-K1 cells were used to screen Tox21 libraries for identifying caspase-3/7 activity inducers.
CHO-K1 cells were dispensed at 1,500 per well in 5uL of culture medium into white solid bottom 1536-well plates (Corning Life Sciences, Corning, NY) using a Multidrop Combi (Thermo Scientific, Waltham, MA) dispenser. The assay plates were incubated at 37 C and 5% CO2 for 5hr, and then 23nL of compounds dissolved in DMSO and positive control were transferred using a Pintool station (Wako, San Diego, CA). The assay plates were incubated at 37C and 5% CO2 for 17hr. For caspase-3/7 activity read, 4uL of Caspase-Glo 3/7 reagent (Promega Corporation, Madison, WI) was added to each well of the assay plates using Flying Reagent Dispenser (FRD, Aurora Discovery, San Diego, CA) and incubated the assay plates at room temperature for 30min. The luminescence signal was quantified using a ViewLux plate reader (Perkin Elmer, Shelton, CT).
For the compound `Cc1c(N=C=O)cccc1N=C=O`, the “caspase-3/7 activation” value was 0.264%.

With `O=C(OC1C[C@H]2CC[C@@H](C1)[N+]21CCCC1)C(O)(c1ccccc1)c1ccccc1` (stereo not given in full), the “caspase-3/7 activation” value is 0.181% [at 42.5 µM].

Take `O=C(O)c1cc(C(=O)O)cc([N+](=O)[O-])c1`: the “caspase-3/7 activation” value was -0.179%.

For `CCOCCn1c(N2CCCN(C)CC2)nc2ccccc21`, the “caspase-3/7 activation” value was 0.457% [at 42.5 µM].

Take `Clc1cccc(C(c2ccc3nc[nH]c3c2)n2ccnc2)c1` (stereo not given): the “caspase-3/7 activation” value is 1.2% [at 42.5 µM].

Regarding `CCCCCCCCCCCCSC#N`, the “caspase-3/7 activation” value was 1.04%.

Consider `CC(C)Cc1nccs1`, for which the “caspase-3/7 activation” value is -0.0937%.

As to `COc1cc(CNC(=O)CCCC/C=C/C(C)C)ccc1O`, the “caspase-3/7 activation” value is -1.38%.

On to `CCCc1nc(C)c2c(=O)[nH]c(-c3cc(S(=O)(=O)N4CCN(CC)CC4)ccc3OCC)nn12`, for which the “caspase-3/7 activation” value was 1.15% [at 42.5 µM].

For `Cc1cc(C)c(C)c(O)c1`, the “caspase-3/7 activation” value was 0.272%.

For the compound `FC1(F)C(F)(F)C(F)(F)C2(F)C(F)(C1(F)F)C(F)(F)C(F)(F)C1(F)C(F)(F)C(F)(F)C(F)(F)C(F)(F)C12F` (stereo not given), the “caspase-3/7 activation” value is 0.385%.

With `CCCCCCCCCC(C)C=O` (stereo not given), the “caspase-3/7 activation” value is -1.7%.

Consider `CCC[Si](OC)(OC)OC`, for which the “caspase-3/7 activation” value is -0.533%.

Consider `CCC(CC)C(=O)O`, for which the “caspase-3/7 activation” value was -0.123%.

With `Cc1ccc(NC=O)c(C)c1`, the “caspase-3/7 activation” value was 0.191%.

As to `CC(C)(Cc1c[nH]c2ccccc12)NCC(O)COc1ccccc1C#N` (stereo not given), the “caspase-3/7 activation” value was -1.13% [at 42.5 µM].

As for `COc1ccc(C(=O)c2ccc(C)cc2)c(O)c1`, the “caspase-3/7 activation” value is -1.61%.

As for `O=C(C1CCCCC1)N1CC(=O)N2CCCc3ccccc3C2C1` (stereo not given), the “caspase-3/7 activation” value was 0.0066% [at 42.5 µM].

On to `CC(Cc1ccccc1)(NC(=O)CN)c1ccccc1` (stereo not given), for which the “caspase-3/7 activation” value is 0.247% [at 42.5 µM].

On to `O=C(O)c1ccccc1[N+](=O)[O-]`, for which the “caspase-3/7 activation” value was -0.511%.

For `C(/C=C/C=C/Nc1ccccc1)=Nc1ccccc1`, the “caspase-3/7 activation” value was -0.153%.

As for `Sc1nc(S)nc(S)n1`, the “caspase-3/7 activation” value is -0.465% [at 42.5 µM].

In the case of `Cc1cc(SC2=C(O)C[C@@](CCc3ccc(N)cc3)(C(C)C)OC2=O)c(C(C)(C)C)cc1CO`, the “caspase-3/7 activation” value is 1.89%.

In the case of `O=C(c1ccco1)N1CCNCC1`, the “caspase-3/7 activation” value is 1.84% [at 42.5 µM].

`NCCOCCOCCN`: the “caspase-3/7 activation” value was -0.0187%.

For `O=Cc1ccc(Cl)c([N+](=O)[O-])c1`, the “caspase-3/7 activation” value is -0.397%.

As for `FC(F)(Cl)C(F)(Cl)Cl`, the “caspase-3/7 activation” value is 0.735%.

Turning to `C[C@H](CN1CCCC1)C(=O)c1ccc(C(F)(F)F)cc1`, the “caspase-3/7 activation” value was -0.773% [at 42.5 µM].

Regarding `COc1ccc(CN(CCN(C)C)c2ncccn2)cc1`, the “caspase-3/7 activation” value was -1.1% [at 42.5 µM].

For the compound `C[C@]12CCC(=O)C=C1[C@@H]1C[C@@H]1[C@H]1[C@@H]3[C@@H]4C[C@@H]4[C@@]4(CCC(=O)O4)[C@@]3(C)CC[C@@H]12`, the “caspase-3/7 activation” value is 0.736% [at 42.5 µM].

As to `CC(CN=Cc1ccccc1O)N=Cc1ccccc1O` (stereo not given), the “caspase-3/7 activation” value was 0.637%.

On to `CC1(C)[C@@H]2CC[C@]3(C2)[C@@H]1C(=O)CCC3(C)C`, for which the “caspase-3/7 activation” value is 1.2%.

In the case of `c1ccc(CCNc2nc(-c3ccccc3)cs2)cc1`, the “caspase-3/7 activation” value is -5.94% [at 42.5 µM].

As to `CC(=O)Nc1ccccc1O`, the “caspase-3/7 activation” value is -0.0328%.

With `Cc1ccc(S(=O)(=O)NC(=O)NC2CCCC2)cc1`, the “caspase-3/7 activation” value was 0.331% [at 42.5 µM].

As for `CCCCCC1CCC(=O)O1` (stereo not given), the “caspase-3/7 activation” value was 0.318%.

With `Clc1nc2ccccc2nc1Cl`, the “caspase-3/7 activation” value was 0.859%.

Regarding `COc1ccc(/C=C/S(=O)(=O)NC(=O)c2ccc(C)cc2Cl)cc1`, the “caspase-3/7 activation” value is -0.194%.

With `CCCCCCCCCCCCCCCCN`, the “caspase-3/7 activation” value is -1.14% [at 42.5 µM].

On to `CCCCCCCCNC`, for which the “caspase-3/7 activation” value is -0.117%.
